In PubChem BioAssay AID493030 (The Scripps Research Institute Molecular Screening Center, 2011):
The whole screen tested about 2,300 compounds, of which about 1,500 (65%) were called active.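 The calls were made as follows: active = mean inhibition over three repeats above a set limit taken from the earlier primary screen (cut at about 30% in these data); inactive = the rest.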 The set was probably picked from earlier hits. The full list was thinned out, with actives kept by preference.

Each molecule was assayed against Platelet-activating factor acetylhydrolase 2, cytoplasmic (Homo sapiens) (UniProt Q99487) (assay: PAFAH2 enzyme inhibitors, confirmation, biochemical, fluorescence polarization, human (AID 493030;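 also: inhibitor blocks binding of rhodamine activity probe so polarization falls; 0% = enzyme with DMSO and 100% = wells lacking PAFAH2 protein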)). Details: recombinant PAFAH2, FP-rhodamine activity probe, at 3.39 µM, hits give high values.

Q: For O=C(COC(=O)c1ccccc1)Nc1ccc(Cl)cc1C(=O)c1ccccc1, which inhibition is on record?
A: 39.7% (active)

Q: How did the inhibition turn out when Cc1cccc(N2C(=O)NC(=O)/C(=C\c3cnn(-c4ccccc4)c3)C2=O)c1 was run?
A: 35.3% (active)

Q: How did the inhibition turn out when COc1cccc(N2C(=O)NC(=O)/C(=C\c3cn(C)c4ccccc34)C2=O)c1 was run?
A: 36.5% (active)
